Measurements published in article PMC5540273 (PLoS ONE, 2017).

Each compound was assayed on CSNK1G3. Settings: concentration: 1 μM,replicates: in singlicate; n = 1.
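Further: KINOMEscan kinase panel screen.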

SMILES | %Inh [%]
Cc1ccc2c(-c3ccncc3)c(-c3ccc(F)cc3)nn2c1.Cl [GW461484] | 27
O=C(NCCCN1CCOC1=O)c1cnc(NCc2cc(Cl)ccc2Cl)nc1NC1CCCC1 | 0
CC(C)N1C(=O)Cc2cc(Nc3ncc(C(F)(F)F)c(NCc4cccc(S(C)(=O)=O)c4)n3)ccc21 | 0

The compounds below were run on CSNK2A1. Settings: concentration: 1 μM,replicates: in singlicate; n = 1.

SMILES | %Inh [%]
C[C@@H]1CCN(C(=O)CC#N)C[C@@H]1N(C)c1ncnc2[nH]ccc12 | 0
CC(C)Nc1cc(-c2ccc3c(N)n[nH]c3c2)nc(N)n1 [GSK2221681] | 13
CCN(CC)CCCCNc1ncc2cc(-c3c(Cl)cccc3Cl)c(NC(=O)NC(C)(C)C)nc2n1 | 1
Cl.Oc1cc(-c2nc(-c3ccccc3)[nH]c2-c2ccncc2)ccc1Cl [SB-386023] | 11
C[C@H]1Oc2cc(cnc2N)-c2c(nn(C)c2C#N)CN(C)C(=O)c2ccc(F)cc21 | 0
Cl.Cl.Nc1nc(-c2ccc3c(N)n[nH]c3c2)cc(N2CCCC(NC(=O)c3ccccc3)C2)n1 (stereo not drawn) [GSK2286775] | 0
Cc1cc2cn[nH]c2cc1-c1cccc2c(N)c(C(N)=O)nnc12 | 19
CCn1c(-c2nonc2N)nc2c(C#CC(C)(C)O)nc(OCCN)cc21.Cl.Cl [GSK902056] | 0
C=CC(=O)Nc1cc2c(Nc3ccc(F)c(Cl)c3)ncnc2cc1OCCCN1CCOCC1 [GW781483] | 27
Nc1nc(Nc2ccccc2)cc(-c2ccc3c(N)n[nH]c3c2)n1 [GSK2225749] | 34
Cc1cc(C(=O)Nc2ccc(Oc3ccc4nc(NC(=O)C5CC5)cn4n3)cc2)nn1-c1ccccc1 | 0
C[C@@H](Oc1cc(-c2cnn(C3CCNCC3)c2)cnc1N)c1c(Cl)ccc(F)c1Cl | 18
NC(=O)c1cc(-c2ccccc2)cc2c(C3CCNCC3)c[nH]c12 [GSK301362] | 31
Cc1occc1-c1nc(N)c(OC[C@@H](N)Cc2c[nH]c3ccccc23)cc1-c1cc2c(C)n[nH]c2cn1 [GSK1660450] | 76
Cc1n[nH]c2ccc(-c3cc(OC[C@@H](N)Cc4ccccc4)cnc3-c3ccoc3)cc12.O=C(O)C(F)(F)F.O=C(O)C(F)(F)F [GSK507358] | 10
Cc1ccc(-n2nc(C(C)(C)C)cc2NC(=O)Nc2ccc(OCCN3CCOCC3)c3ccccc23)cc1 [GW839464] | 0
COc1ccc(C[C@@H](CN)NC(=O)c2cc(Br)c(-c3ccnc4[nH]ccc34)s2)cc1.Cl.Cl [GSK1389063] | 57
O=C(NCCNc1ccnc(NCc2ccc(F)cc2)n1)c1cc2ccccc2s1 [GSK1379944] | 0
CCN(CC)CCOc1ccc(Nc2ncc3cc(-c4c(Cl)cccc4Cl)c(=O)n(C)c3n2)cc1 [SB-601273] | 6
CN(C)CCOc1ccc(-c2cc(-c3c[nH]nc3-c3ccccn3)ccn2)cc1 [GW835314] | 0
Cl.Cl.NC[C@H](Cc1ccc(C(F)(F)F)cc1)NC(=O)c1cc(Br)c(-c2ccnc3[nH]ccc23)s1 [GSK1487252] | 0
CNC(=O)c1ccccc1Sc1ccc2c(/C=C/c3ccccn3)n[nH]c2c1 | 0
CN(C)CC(O)COc1ccc(Nc2nccc(-c3cnn4nc(N5CCOCC5)ccc34)n2)cc1 (stereo not drawn) [GW767488] | 97.1
Cl.Cl.NC[C@H](CC1CCCCC1)NC(=O)c1cc(Br)c(-c2ccnc3[nH]ccc23)s1 [GSK1581427] | 55
Cc1ccc2c(-c3ccncc3)c(-c3ccc(F)cc3)nn2c1.Cl [GW461484] | 0
O=C(NCCCN1CCOC1=O)c1cnc(NCc2cc(Cl)ccc2Cl)nc1NC1CCCC1 | 16
CC(C)N1C(=O)Cc2cc(Nc3ncc(C(F)(F)F)c(NCc4cccc(S(C)(=O)=O)c4)n3)ccc21 | 55

What follows are compounds tested on CSNK2A2. Settings: concentration: 1 μM,replicates: in singlicate; n = 1.

SMILES | %Inh [%]
C[C@@H]1CCN(C(=O)CC#N)C[C@@H]1N(C)c1ncnc2[nH]ccc12 | 0
CC(C)Nc1cc(-c2ccc3c(N)n[nH]c3c2)nc(N)n1 [GSK2221681] | 28
CCN(CC)CCCCNc1ncc2cc(-c3c(Cl)cccc3Cl)c(NC(=O)NC(C)(C)C)nc2n1 | 12
Cl.Oc1cc(-c2nc(-c3ccccc3)[nH]c2-c2ccncc2)ccc1Cl [SB-386023] | 30
C[C@H]1Oc2cc(cnc2N)-c2c(nn(C)c2C#N)CN(C)C(=O)c2ccc(F)cc21 | 0
Cl.Cl.Nc1nc(-c2ccc3c(N)n[nH]c3c2)cc(N2CCCC(NC(=O)c3ccccc3)C2)n1 (stereo not drawn) [GSK2286775] | 6
Cc1cc2cn[nH]c2cc1-c1cccc2c(N)c(C(N)=O)nnc12 | 5
CCn1c(-c2nonc2N)nc2c(C#CC(C)(C)O)nc(OCCN)cc21.Cl.Cl [GSK902056] | 46
C=CC(=O)Nc1cc2c(Nc3ccc(F)c(Cl)c3)ncnc2cc1OCCCN1CCOCC1 [GW781483] | 16
Nc1nc(Nc2ccccc2)cc(-c2ccc3c(N)n[nH]c3c2)n1 [GSK2225749] | 24
Cc1cc(C(=O)Nc2ccc(Oc3ccc4nc(NC(=O)C5CC5)cn4n3)cc2)nn1-c1ccccc1 | 0
C[C@@H](Oc1cc(-c2cnn(C3CCNCC3)c2)cnc1N)c1c(Cl)ccc(F)c1Cl | 0
NC(=O)c1cc(-c2ccccc2)cc2c(C3CCNCC3)c[nH]c12 [GSK301362] | 20
Cc1occc1-c1nc(N)c(OC[C@@H](N)Cc2c[nH]c3ccccc23)cc1-c1cc2c(C)n[nH]c2cn1 [GSK1660450] | 48
Cc1n[nH]c2ccc(-c3cc(OC[C@@H](N)Cc4ccccc4)cnc3-c3ccoc3)cc12.O=C(O)C(F)(F)F.O=C(O)C(F)(F)F [GSK507358] | 8
Cc1ccc(-n2nc(C(C)(C)C)cc2NC(=O)Nc2ccc(OCCN3CCOCC3)c3ccccc23)cc1 [GW839464] | 4
COc1ccc(C[C@@H](CN)NC(=O)c2cc(Br)c(-c3ccnc4[nH]ccc34)s2)cc1.Cl.Cl [GSK1389063] | 64
O=C(NCCNc1ccnc(NCc2ccc(F)cc2)n1)c1cc2ccccc2s1 [GSK1379944] | 66
CCN(CC)CCOc1ccc(Nc2ncc3cc(-c4c(Cl)cccc4Cl)c(=O)n(C)c3n2)cc1 [SB-601273] | 9
CN(C)CCOc1ccc(-c2cc(-c3c[nH]nc3-c3ccccn3)ccn2)cc1 [GW835314] | 3
Cl.Cl.NC[C@H](Cc1ccc(C(F)(F)F)cc1)NC(=O)c1cc(Br)c(-c2ccnc3[nH]ccc23)s1 [GSK1487252] | 14
CNC(=O)c1ccccc1Sc1ccc2c(/C=C/c3ccccn3)n[nH]c2c1 | 0
CN(C)CC(O)COc1ccc(Nc2nccc(-c3cnn4nc(N5CCOCC5)ccc34)n2)cc1 (stereo not drawn) [GW767488] | 98.7
Cl.Cl.NC[C@H](CC1CCCCC1)NC(=O)c1cc(Br)c(-c2ccnc3[nH]ccc23)s1 [GSK1581427] | 0
Cc1ccc2c(-c3ccncc3)c(-c3ccc(F)cc3)nn2c1.Cl [GW461484] | 0
O=C(NCCCN1CCOC1=O)c1cnc(NCc2cc(Cl)ccc2Cl)nc1NC1CCCC1 | 23
CC(C)N1C(=O)Cc2cc(Nc3ncc(C(F)(F)F)c(NCc4cccc(S(C)(=O)=O)c4)n3)ccc21 | 82
